Here are results for 58 compounds from PubChem BioAssay AID430 (Sanford-Burnham Center for Chemical Genomics, 2006).

Hit rate of the full screen: of about 63,000 compounds, about 1,100 (1.7%) were called active. Cut-off read from the data, not from the text of the source: active = cytotoxicity above about 50%; inactive = the rest. What follows is part of a selection rich in actives, with near analogues and random picks from the rest. Results with a measured potency or affinity are listed apart.

The nature of the test: HPDE-C7 pancreatic duct cell viability loss – fluorescence, HTS (AID 430).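 Note: cells exposed to compound for 48 hours before viability readout; 0% = vehicle and 100% = reference cytotoxic drug.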 Particulars: HPDE-C7 pancreatic duct cells viability, at 10 µM, stronger effect = higher value.
Turning to `CCOC(=O)C(C)Sc1nnc(Cn2c(=O)sc3ccccc32)n1-c1ccccc1` (stereo not drawn), the cytotoxicity was 18.4% (inactive).
In the case of `O=C(NCC(=O)N(c1ccc(F)cc1)C(C(=O)NCC1CCCO1)c1ccccc1)c1ccco1` (stereo not drawn), the cytotoxicity is -7.1% (inactive).
Next, `Cc1ccc(S(=O)(=O)Cc2ccc(C(=O)N3CCN(c4cc(C)ccc4C)CC3)o2)cc1`: 17.5% (inactive); `COc1cc(C(=O)Oc2c(CN3CCOCC3)cc(Cl)c3cccnc23)cc(OC)c1OC`: 29% (inactive); `CCC(=O)N1CCc2cc(S(=O)(=O)NCCN3CCC(C)CC3)ccc21`: -1.8% (inactive).
For the compound `CCSC(SCC)[C@H](O)[C@@H](O)[C@H](O)[C@H](O)CO`, the cytotoxicity is 11.2% (inactive).
Next, `O=C1C(SC(F)(F)C(F)F)=C(C(F)(F)F)OC2C3C=CC(C3)C12` (stereo not drawn): 3.6% (inactive); `O=C1NCCCC2c3c(cc(Br)c(O)c3Br)OC12N1CCOCC1` (stereo not drawn): -5.7% (inactive); `CCCCCC(=O)O[C@]1(C(C)=O)CC[C@H]2[C@@H]3CCC4=CC(=O)CC[C@]4(C)[C@H]3CC[C@@]21C`: 116% (active).
Next, `CCCCNC(=O)Nc1cc(C(F)(F)F)c[nH]c1=O`: 4.6% (inactive).
Next, `CCCc1cc(C(=O)Nc2sc3c(c2C#N)CCC3)no1`: 5.7% (inactive); `CC(c1ccco1)N(C(=O)CSc1ccc(Br)cc1)c1ccccn1` (stereo not drawn): 9.1% (inactive).
As to `COc1cccc2c1C(=O)c1c(O)c3c(c(O)c1C2=O)C[C@@](O)(C(=O)CO)C[C@@H]3O[C@H]1C[C@H](N)[C@H](O)[C@H](C)O1`, the cytotoxicity is 102% (active).
For the compound `O=C(NC1CCCC1)C1CC(=O)N(C2CCCCCCC2)C1` (stereo not drawn), the cytotoxicity was -18% (inactive).
Under `N#C/C(=C\c1ccco1)Sc1nc2ccccc2s1` stands 54.9% (active).
Under `CCc1nnc(NC(=O)CSc2nccn2-c2cc(C)cc(C)c2)s1` stands 7.6% (inactive).
Under `COc1ccc(-c2cc(-c3cc(F)ccc3O)[nH]n2)cc1OC` stands 8.9% (inactive).
With `COc1ccc(N(CC(=O)Nc2cc(C)ccc2OC)S(=O)(=O)c2c(C)noc2C)cc1`, the cytotoxicity was 11.2% (inactive).
In the case of `CCOC(=O)c1c(CN2CCN(C)CC2)n(C)c2cc(Br)c(OC)cc12`, the cytotoxicity is -10.2% (inactive).
Next, `Cc1ccc(NS(=O)(=O)c2cccc(C(=O)Nc3cc(C)on3)c2)cc1`: -4.8% (inactive); `CCC(Sc1nncn1C)C(=O)Nc1nnc(-c2ccccc2Cl)s1` (stereo not drawn): 3.8% (inactive).
Under `CCOC(=O)c1[nH]nc(C(=O)c2ccc(Br)cc2)c1O` stands -10.7% (inactive); under `Cc1ccc2cc(CN(Cc3cccs3)C(=O)c3ccco3)c3nnnn3c2c1C`, 22.1% (inactive).
Under `CCOc1ccc(CCNC(=O)C2CCN(c3nn4c(=O)cc(C)nc4s3)CC2)cc1OCC` stands -6.6% (inactive).
With `COc1cccc(C2=CC(c3cc(OC)ccc3OC)n3nnnc3N2)c1` (stereo not drawn), the cytotoxicity was 70.3% (active).
Under `O=C(NCCc1cccc(Cl)c1)c1cccnc1` stands -6% (inactive); under `CC(C)Cc1cc(C(=O)NCc2cccs2)no1`, -21.1% (inactive); under `c1ccc2[nH]c(CN3CCN(c4ncnc5c4oc4ccccc45)CC3)nc2c1`, -2.8% (inactive).
Next, `O=C(Nc1ccc2c(c1)CCC2)c1cnn2c1NC(c1ccco1)CC2C(F)(F)F` (stereo not drawn): -4.4% (inactive); `CCCCCSc1nc2c(cnn2-c2ccccc2)c(=O)[nH]1`: 57.7% (active).
Next, `Nc1c(C(=O)NC2CCCC2)c2nc3ccccc3nc2n1N`: 11.6% (inactive); `CCOc1ccc(C2C=C(c3ccc(C)cc3)Nc3nnnn32)cc1` (stereo not drawn): -0.9% (inactive).
On to `O=C(Nc1ccc(Cl)cc1)NC1CCCC1Cc1ccco1` (stereo not drawn), for which the cytotoxicity is 55% (active).
Next, `CC(=O)C1=C(C)N=c2s/c(=C/c3ccc4c(c3)OCO4)c(=O)n2C1c1ccc(N(C)C)cc1` (stereo not drawn): -3.5% (inactive).
For `O=S1(=O)Nc2c(ccc3cccnc23)-c2ccccc21`, the cytotoxicity was 90.9% (active).
Under `COc1ccc(C(O)c2coc3ccc(O)c(CN(C)C)c23)cc1` (stereo not drawn) stands 8.4% (inactive); under `CCCc1nc2sc3c(SCC(=O)NCc4ccco4)ncnc3c2c2c1CCC2`, 59% (active); under `COc1ccc(OC)c(-c2nc(C)sc2CC(=O)O)c1`, -6.4% (inactive).
Turning to `CCCCOc1ccccc1NC(=O)CC1Nc2ccccc2NC1=O` (stereo not drawn), the cytotoxicity is -9.1% (inactive).
Under `CCN(CC)C(=O)CSc1ncnc2c1nnn2-c1ccc(OC)cc1` stands -17.1% (inactive); under `CC(C)=CC(=O)Nc1ccccc1Br`, -7.7% (inactive).
As for `Cc1ccc(C)c(OCC(=O)Nc2ccc3c(c2)OCO3)c1`, the cytotoxicity was -6.1% (inactive).
Under `CN1CCN(CC(=O)N(Cc2c(C#N)c3ccccc3n2C)c2ccccc2)CC1` stands 2.3% (inactive); under `O=C(NC(C(=O)c1ccccc1)n1ccc(=O)[nH]c1=O)c1ccccc1` (stereo not drawn), 23.4% (inactive).
As for `CCOC(=O)CSc1nnc(-c2ccc(S(=O)(=O)N3CCC(C)CC3)cc2)o1`, the cytotoxicity was 2% (inactive).
With `CCN(CC)S(=O)(=O)c1ccc(NC(=O)CSc2nnc(-c3ccc(F)cc3)o2)cc1`, the cytotoxicity was -7.7% (inactive).
Under `C=CCOC(=O)C1=C(C)NC(SCC(=O)N(CC)CC)=C(C#N)C1c1ccco1` (stereo not drawn) stands 12.7% (inactive); under `COc1ccc(-c2[nH]c(-c3cccc(OC)c3)nc2SCC(=O)NCc2ccco2)cc1`, 51.3% (active).
Next, `Cc1ccc2c(c1)c1ncnc(N3CCN(c4ccccc4)CC3)c1n2C`: -1.6% (inactive).
Next, `O=C(CCNC(=O)c1ccc(Br)o1)NCc1ccccc1Cl`: -6.1% (inactive).
`O=C(O)C1C2C=CC(C2)C1C(=O)Nc1ccc(C(=O)N2CCCCC2)c(Cl)c1` (stereo not drawn): the cytotoxicity is -20.1% (inactive).
Next, `Cc1ccc(S(=O)(=O)C2(C(=O)N3CCCCCC3)CC2)cc1`: 6% (inactive); `Cc1ccc(NC(=O)c2nnn(-c3cc(C)cc(C)c3)c2N)cc1`: 55.6% (active); `CC(C)c1nc2oc3c(NCC4CCCO4)ncnc3c2c2c1CCC2` (stereo not drawn): 114% (active).
Next, `C=CCn1cnc2c(c1=O)c1nc3ccccc3nc1n2-c1ccccc1`: 1.4% (inactive); `CCCNC(=O)c1[nH]c(C)c(C(C)=O)c1C`: 2% (inactive).
Next, `CSc1nsc(SCc2ccc(F)cc2)n1`: -4.1% (inactive); `CCN(CC)c1ccc2cc(-c3nc4ccccc4[nH]3)c(=O)oc2c1`: 30.8% (inactive).
